39 compounds from PubChem BioAssay (NCI) can be followed below.

Structures are written as SMILES. Values joined by “and” are separate entries in the source; they are usually repeats but may differ in a detail not shown here. Equal values may be shown once. The panel holds about 83,000 compounds, 20% with a hit somewhere; the sample as a whole holds those more often.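 Method: cells in 96-well plates; compound added at one concentration; 48 h incubation; percent growth measured; values under 10 scored active.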 Values without a mark were called inactive. Active and inactive are the calls of the source.

One experiment deals with HCT-15 colon. Briefly: NCI-60 one-dose screen, 48 h (100 = growth as untreated, 0 = no growth, -100 = all killed). Conditions: 1 µM. The procedure: Growth inhibition of the HCT-15 human tumor cell line is measured as a screen for anti-cancer activity. Cells are grown in 96 well plates and exposed to the test compound for 48 hours. Compounds are tested at a single concentration, which is 10^-5 M for most compounds. The reported endpoint is percent growth (GI% or GIPRCNT), where numbers from 0 - 100% represent growth inhibition, and numbers from -100% - 0 represent cell death. For example, a value of 40 represents 60% growth inhibition. A value of 0 means no net growth occurred over the course of the experiment. A value of -40 indicates 40% of cells at the beginning of the experiment died by the end of the experiment. A value of -100 means all cells are dead at the end of the experiment.
NCI-60 Human Tumor Cell Lines Screen was performed using the standard one-dose NCI protocol, which is described in more detail at https://dtp.cancer.gov/discovery_development/nci-60/default.htm.
Compounds with GIPRCNT values below 10 were considered active. Activity score was based on GIPRCNT using the following formula: […]
Score is 0 for GIPRCNT values of 100 or above, 50 for GIPRCNT values of 0, and 100 for GIPRCNT values of -100.
`CC/C(=C(\c1ccc(O)cc1)c1ccc(OCCN(C)C(=O)COCCNC(=O)Cc2ccc3c(c2)CN([C@@H]2CCC(=O)NC2=O)C3=O)cc1)c1ccccc1`: the growth was 110%.

Staying with this experiment, now noted: 10 µM.
Consider `CC/C(=C(\c1ccc(O)cc1)c1ccc(OCCN(C)C(=O)COCCNC(=O)Cc2ccc3c(c2)CN([C@@H]2CCC(=O)NC2=O)C3=O)cc1)c1ccccc1`, for which the growth is 99.5%.

The experiment is the same for the next values; noted with them: 10 µM unless noted.
Take `CC(C)CN1C(=O)/C(=C\C(=O)c2cc3ccccc3oc2=O)c2ccccc21`: the growth was 45.3%. For the compound `Cc1nn(-c2ccccc2)c2nc(C)n(CC(=O)N/N=C/c3ccccc3O)c(=O)c12`, the growth was 26.7%.

For the compound `O=C(NN1C(=O)/C(=C/C=C/c2ccc([N+](=O)[O-])o2)SC1=S)c1ccncc1`, the growth was -78.9% (active). Turning to `O=C(CSc1nnc(-c2ccc(-c3nc4ccccc4[nH]3)cc2)o1)Nc1ccccc1`, the growth was 55.5%.

On to `CC(=O)Nc1ccc(S(=O)(=O)Nc2ccc(-c3ccc4c(c3)NC(=O)/C4=C\c3ccc[nH]3)cc2)cc1`, for which the growth is 98.3%. On to `COc1ccccc1NC(=O)N/N=C/c1c[nH]c2ccccc12`, for which the growth is 13.8%. As to `CS(=O)(=O)c1ccc(-n2nc(C(=O)NCc3ccccc3)cc2-c2ccc(Cl)cc2)cc1`, the growth is 66.3%. Consider `Cc1ccc(C2CC(c3ccc(NC(=O)Nc4ccccc4)cc3)=NN2c2ccc(S(C)(=O)=O)cc2)cc1` (stereo not given), for which the growth is -84.4% (active). Regarding `CCCCCCCCCc1ccc(C(=O)Nc2cc(C)ccc2C(=O)OC)cc1`, the growth is 103%. Consider `CS(=O)(=O)Nc1cc(-c2ccc3ncnc(N4CCc5cc(F)c(Cl)cc54)c3c2)cnc1Cl`, for which the growth was 7.55% (active). As for `CC(=O)C[n+]1cccc2c3ccccc3ccc21`, the growth is 97.5%. On the same count and under the same terms, for `Cc1ccc2c(c1)/C(=C/C(=O)c1cc3ccccc3oc1=O)C(=O)N2` the value was -20.4% (active). Regarding `CCOc1ccccc1[C@H]1C(C(=O)c2ccc(Cl)cc2)C2(N[C@@H]1c1ccccc1)C(=O)Nc1ccc(Br)cc12` (stereo not given in full), the growth was -5.64% (active). For `Cc1cccc(-c2ccccc2Oc2ccc3nnc(Cl)n3n2)c1`, the growth was 99.6%. On to `COc1ccc2c(c1)N=c1c-2cc2c(O)[nH]c(=S)n2c1=O`, for which the growth is 27.3%. Turning to `N#Cc1c(-c2ccc(F)cc2)nc(SCc2ccccc2)nc1N1CCNCC1`, the growth was -87.9% (active). On to `CC1=C(C)C(=O)C(NCCN2CCOCC2)=C(Br)C1=O`, for which the growth was 90.7%. In the case of `COC(=O)CSC1=C(C)C(=O)C(OC)=C(OC)C1=O`, the growth is 86.3%.

As to `Oc1cncc(-c2ccc3ncnc(N4CCc5cc(F)c(Cl)cc54)c3c2)c1`, the growth was 66.3%. In the case of `COc1ccc(/C=C/c2nc3ccccc3c(=O)n2CC(=O)Nc2ccccc2)cc1`, the growth is 79.9%. Take `CCC1(OC(=O)c2ccccc2SSCCOC(=O)CCCCC2SCC3NC(=O)NC32)C(=O)OCc2c1cc1n(c2=O)Cc2cc3ccccc3nc2-1` (stereo not given): the growth was 64.7%.

`CCCCCCCCc1ccc(C(=O)Nc2ccc(C)c(OP(=O)(O)O)c2)cc1`: the growth was 95.5%. On to `Cc1ccc(C(=O)Nc2cc(-n3cnc(F)c3)cc(C(F)(F)F)c2)cc1C#Cc1cnc2cccnn12`, for which the growth is 36.2%.

For `Cc1ccc(C(=O)C[n+]2cccc3c4ccccc4ccc32)cc1`, the growth was 56.8%. As for `COc1ccc(-c2cc(C(=O)Oc3ccc(C=O)cc3OC)nn2-c2ccc(S(C)(=O)=O)cc2)cc1`, the growth was 81.9%. With `Cn1cc(-c2cc(N)n3nc(-c4c[nH]c5ccccc45)cc3n2)c2cc(F)ccc21`, the growth is -77.5% (active).

For the compound `CCCCNC(=S)Nc1ccc(OCc2nc3ccc(Cl)cc3[nH]2)cc1`, the growth was 14.5%. Turning to `CCC(=O)c1cc(C(=O)OC)c2ccc3c4ccccc4ccc3n12`, the growth was 91.4%. Take `CCCCCCCCc1cccc(CC(=O)Nc2ccc(C)cc2C(=O)O)c1`: the growth was 13.2% [25 µM].

Regarding `Nc1nc2cc(-c3ccc4ncnc(NCc5ccccc5)c4c3)ccc2o1`, the growth is 14.1%. In the case of `COc1ccc(/C=C/C(=O)c2ccc(OC)c(S(N)(=O)=O)c2)c(C(F)(F)F)c1`, the growth was -52% (active).

As to `Cc1nn(-c2ccccc2)c2nc(C)n(CC(=O)N/N=C/c3cccc([N+](=O)[O-])c3)c(=O)c12`, the growth was 96.2%. `O=C(N=Nc1c(O)[nH]c2ccc(Cl)cc12)c1ccc2nc(-c3ccc(Cl)cc3)[nH]c2c1`: the growth is 78.6%. `NC1(c2ccc(-c3ccc4ncnc(NCc5ccccc5)c4c3)cn2)COC1`: the growth is 109% and 102%. For `Cc1cccc(NCC(=O)N2CCN(c3ncnc4c3cnn4-c3ccccc3)CC2)c1`, the growth was 72.9%. With `CC[C@]12C=CCN3CC[C@@]4(c5ccc(OC)cc5N(C)[C@H]4[C@@](O)(C(=O)OC)[C@@H]1OC(=O)CCCC[P+](c1ccc(F)cc1)(c1ccc(F)cc1)c1ccc(F)cc1)[C@@H]32`, the growth is 102%. Still for that read-out and setting: the result for `COc1cc(C=O)ccc1OC(=O)c1cc(-c2ccc(C)cc2)n(-c2ccc(S(C)(=O)=O)cc2)n1` reads 96.7%; that for `COc1ccccc1Nc1nnc(-c2c[nH]c3ccccc23)o1`, 11.5%.
